This is an account of results in the supplement of paper PMC7724964.

What all share (assay): phage ELISA signal ratio (GST-PRM binding over GST background); higher = stronger binding of peptide-phage to the PRM
(An ELISA detects its analyte on a solid surface through an enzyme-linked reagent.)

Assay [1] concerns the target T1, GGA1 1-157 VHS (domain begin residue: 1, domain end residue: 157), Q9UJY5.
T1 chain: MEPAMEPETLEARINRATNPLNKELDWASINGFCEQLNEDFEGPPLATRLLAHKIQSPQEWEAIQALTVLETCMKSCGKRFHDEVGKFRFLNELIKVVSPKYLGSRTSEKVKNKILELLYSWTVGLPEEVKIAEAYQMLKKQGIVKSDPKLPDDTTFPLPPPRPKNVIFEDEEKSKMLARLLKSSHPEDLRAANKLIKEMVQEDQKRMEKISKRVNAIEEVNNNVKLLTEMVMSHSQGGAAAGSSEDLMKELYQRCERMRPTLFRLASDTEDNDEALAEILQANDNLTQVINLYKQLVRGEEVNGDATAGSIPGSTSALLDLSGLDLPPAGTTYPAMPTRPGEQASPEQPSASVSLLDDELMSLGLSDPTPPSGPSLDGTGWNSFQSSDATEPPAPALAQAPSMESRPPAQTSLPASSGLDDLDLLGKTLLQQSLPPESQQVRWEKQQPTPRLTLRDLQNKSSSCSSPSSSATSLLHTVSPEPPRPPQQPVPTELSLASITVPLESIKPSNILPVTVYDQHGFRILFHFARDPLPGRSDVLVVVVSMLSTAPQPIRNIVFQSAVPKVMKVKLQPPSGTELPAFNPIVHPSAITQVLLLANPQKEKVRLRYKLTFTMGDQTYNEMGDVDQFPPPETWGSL
The method, boiled down:
(§1)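 Each value is the phage ELISA signal on the glutathione S-transferase (GST)-domain fusion divided by the signal on GST alone. Human peptide recognition domains were expressed in 96-well plates, fused to the C-terminus of GST, and selected against an M13 phage library carrying randomized, cysteine-free, glycine-flanked hexadecapeptides on the gene-8 major coat protein. After five selection rounds, approximately 48 individual clones from rounds 4 and 5 were tested by phage ELISA, and positive clones were sequenced.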

For assay [2], the target named is T2, GIGYF2 507-602 GYF (domain begin residue: 507, domain end residue: 602), Q6Y7W6.
T2 chain: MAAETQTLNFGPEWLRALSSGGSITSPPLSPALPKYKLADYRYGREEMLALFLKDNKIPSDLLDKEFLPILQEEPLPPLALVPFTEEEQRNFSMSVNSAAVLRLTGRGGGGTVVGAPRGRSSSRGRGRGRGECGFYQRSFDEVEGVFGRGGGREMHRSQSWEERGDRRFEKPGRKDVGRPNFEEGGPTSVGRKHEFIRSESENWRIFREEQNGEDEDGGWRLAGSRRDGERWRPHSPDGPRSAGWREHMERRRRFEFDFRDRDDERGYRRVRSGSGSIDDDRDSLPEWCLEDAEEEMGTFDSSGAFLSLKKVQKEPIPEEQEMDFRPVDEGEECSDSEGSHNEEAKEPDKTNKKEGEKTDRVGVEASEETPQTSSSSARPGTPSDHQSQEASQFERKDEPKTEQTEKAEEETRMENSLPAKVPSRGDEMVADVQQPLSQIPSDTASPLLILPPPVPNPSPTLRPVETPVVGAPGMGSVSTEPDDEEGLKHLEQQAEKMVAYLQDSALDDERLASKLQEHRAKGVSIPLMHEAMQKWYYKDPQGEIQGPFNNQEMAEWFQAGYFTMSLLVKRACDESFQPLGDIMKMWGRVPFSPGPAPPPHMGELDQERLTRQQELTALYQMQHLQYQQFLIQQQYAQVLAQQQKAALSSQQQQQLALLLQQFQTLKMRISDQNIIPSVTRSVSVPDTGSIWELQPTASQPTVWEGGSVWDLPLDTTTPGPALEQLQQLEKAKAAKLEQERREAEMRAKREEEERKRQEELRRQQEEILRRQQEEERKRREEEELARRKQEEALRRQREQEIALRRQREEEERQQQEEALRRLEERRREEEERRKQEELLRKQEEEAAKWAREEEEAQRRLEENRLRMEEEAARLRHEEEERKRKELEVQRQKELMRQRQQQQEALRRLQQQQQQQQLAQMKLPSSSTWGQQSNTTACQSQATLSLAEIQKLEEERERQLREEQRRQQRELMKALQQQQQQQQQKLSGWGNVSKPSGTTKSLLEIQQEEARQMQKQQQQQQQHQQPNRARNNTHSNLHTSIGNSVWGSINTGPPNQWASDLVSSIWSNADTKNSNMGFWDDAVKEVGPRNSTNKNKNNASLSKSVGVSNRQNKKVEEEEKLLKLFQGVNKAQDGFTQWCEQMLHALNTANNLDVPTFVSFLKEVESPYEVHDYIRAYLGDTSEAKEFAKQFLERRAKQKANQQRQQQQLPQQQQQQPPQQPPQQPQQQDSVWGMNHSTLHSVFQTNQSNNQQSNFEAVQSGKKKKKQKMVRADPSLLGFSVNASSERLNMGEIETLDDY
The method, boiled down:
as §1

Assay [3] addresses GGA3 1-153 VHS (domain begin residue: 1, domain end residue: 153). In a few lines: as §1
Assay [4] has as its target GGA3 579-723 Alpha_adaptinC2 (domain begin residue: 579, domain end residue: 723). The method, boiled down:
as §1

Assay [5] deals with T3, GIGYF1 448-540 GYF (domain begin residue: 448, domain end residue: 540), O75420.
T3 chain: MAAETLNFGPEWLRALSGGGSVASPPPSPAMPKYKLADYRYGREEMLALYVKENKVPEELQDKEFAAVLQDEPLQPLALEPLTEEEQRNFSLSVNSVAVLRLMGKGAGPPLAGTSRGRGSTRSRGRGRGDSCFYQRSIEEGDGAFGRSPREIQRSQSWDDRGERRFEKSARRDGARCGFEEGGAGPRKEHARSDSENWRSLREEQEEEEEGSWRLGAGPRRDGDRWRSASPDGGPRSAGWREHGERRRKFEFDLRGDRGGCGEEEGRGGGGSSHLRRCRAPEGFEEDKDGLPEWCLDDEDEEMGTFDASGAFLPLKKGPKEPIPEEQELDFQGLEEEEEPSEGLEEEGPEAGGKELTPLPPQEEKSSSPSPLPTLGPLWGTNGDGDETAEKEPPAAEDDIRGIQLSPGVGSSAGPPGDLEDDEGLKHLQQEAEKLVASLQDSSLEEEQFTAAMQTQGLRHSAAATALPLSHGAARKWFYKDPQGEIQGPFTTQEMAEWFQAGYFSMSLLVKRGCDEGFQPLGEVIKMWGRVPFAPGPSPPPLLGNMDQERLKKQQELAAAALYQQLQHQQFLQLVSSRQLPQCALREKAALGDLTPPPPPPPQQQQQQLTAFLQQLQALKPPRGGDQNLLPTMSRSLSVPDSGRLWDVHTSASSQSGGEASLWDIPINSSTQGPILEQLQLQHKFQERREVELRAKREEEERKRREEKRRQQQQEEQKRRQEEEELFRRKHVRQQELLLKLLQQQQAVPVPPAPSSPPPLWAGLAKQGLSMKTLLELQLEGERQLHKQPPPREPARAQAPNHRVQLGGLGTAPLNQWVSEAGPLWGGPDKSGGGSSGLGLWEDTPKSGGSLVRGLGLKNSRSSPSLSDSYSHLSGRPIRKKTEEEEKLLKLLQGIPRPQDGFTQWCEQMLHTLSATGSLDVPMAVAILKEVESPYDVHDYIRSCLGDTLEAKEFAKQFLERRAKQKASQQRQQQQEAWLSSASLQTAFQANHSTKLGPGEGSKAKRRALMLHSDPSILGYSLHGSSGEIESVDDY
In a few lines: as §1

Assay [6] deals with T4, FRS3 12-117 IRS (domain begin residue: 12, domain end residue: 117), O43559.
T4 chain: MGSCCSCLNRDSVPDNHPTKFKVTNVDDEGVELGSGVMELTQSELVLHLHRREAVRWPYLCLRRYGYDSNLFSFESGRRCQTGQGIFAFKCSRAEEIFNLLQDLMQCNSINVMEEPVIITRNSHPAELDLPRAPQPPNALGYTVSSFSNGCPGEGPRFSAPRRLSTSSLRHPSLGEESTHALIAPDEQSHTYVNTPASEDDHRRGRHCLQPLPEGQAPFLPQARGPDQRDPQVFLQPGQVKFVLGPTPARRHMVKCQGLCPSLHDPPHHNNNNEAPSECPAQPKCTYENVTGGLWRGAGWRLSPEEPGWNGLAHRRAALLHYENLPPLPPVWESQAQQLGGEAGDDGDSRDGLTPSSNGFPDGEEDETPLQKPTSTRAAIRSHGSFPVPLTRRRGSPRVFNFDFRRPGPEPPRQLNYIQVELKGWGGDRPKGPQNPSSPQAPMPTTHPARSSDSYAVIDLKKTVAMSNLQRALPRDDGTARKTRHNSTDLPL
The method, boiled down:
as §1

Assay [7] addresses T5, GNA14 2-355 G-alpha (domain begin residue: 2, domain end residue: 355), O95837.
T5 chain: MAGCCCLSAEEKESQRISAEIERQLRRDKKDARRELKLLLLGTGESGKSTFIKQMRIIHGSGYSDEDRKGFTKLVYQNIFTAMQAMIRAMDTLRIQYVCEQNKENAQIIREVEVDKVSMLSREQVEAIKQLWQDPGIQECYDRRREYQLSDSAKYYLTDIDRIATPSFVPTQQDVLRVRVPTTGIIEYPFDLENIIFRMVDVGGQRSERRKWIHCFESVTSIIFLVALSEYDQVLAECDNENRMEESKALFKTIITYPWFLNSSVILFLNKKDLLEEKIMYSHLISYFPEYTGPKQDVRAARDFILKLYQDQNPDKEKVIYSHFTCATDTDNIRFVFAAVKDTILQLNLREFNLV
In a few lines: as §1

B1: unnamed (peptide)
chain: WGHYEEDQMFVFMDHE
As to B1, the “phage ELISA signal ratio” value in assay [1] came out at 19.8.

B2: unnamed (peptide)
chain: QPPPGWVPSTELLEFL
In the case of B2, in assay [2], the “phage ELISA signal ratio” value is 23.1.

B3: unnamed (peptide)
chain: HDFYIPYMYQDVTMIM
With B3, the “phage ELISA signal ratio” value in assay [1] turned out to be 6.03.

B4: unnamed (peptide)
chain: HSQWWVGPEQPWGQVQ
Take B4: the “phage ELISA signal ratio” value in assay [3] was determined as 12.2.

B5: unnamed (peptide)
chain: VNNQWDNDVPMLSMFA
As to B5, the “phage ELISA signal ratio” value in assay [1] came to 16.4.

B6: unnamed (peptide)
chain: EMDVEMWFPHFMNHSF
As for B6, the “phage ELISA signal ratio” value in assay [3] amounted to 34.5.

B7: unnamed (peptide)
chain: IENSQPWITEYGAWEV
Consider B7, for which, in assay [4], the “phage ELISA signal ratio” value was determined as 6.07.

B8: unnamed (peptide)
chain: QTDDPMWIPHQWFQAG
Turning to B8, the “phage ELISA signal ratio” value in assay [3] is 23.1.

B9: unnamed (peptide)
chain: NYPNHPPGYEKWFQTM
With B9, the “phage ELISA signal ratio” value in assay [2] is 26.6.

B10: unnamed (peptide)
chain: DHWGPPGLTWHVMERA
As to B10, in assay [5], the “phage ELISA signal ratio” value came to 10.1.

B11: unnamed (peptide)
chain: TMHHDDQLLDLYSVRK
On to B11, for which the “phage ELISA signal ratio” value in assay [1] was 18.5.

B12: unnamed (peptide)
chain: ARDLPPGFVMSPENAM
For B12, in assay [2], the “phage ELISA signal ratio” value stood at 11.7.

B13: unnamed (peptide)
chain: WHGQEADDVQMLWHWS
Turning to B13, in assay [3], the “phage ELISA signal ratio” value was 5.39.

B14: unnamed (peptide)
chain: GEQMMWVDWGQWHWYE
With B14, the “phage ELISA signal ratio” value in assay [4] came to 26.

B15: unnamed (peptide)
chain: GEMDDPMMHFSWVAMW
As for B15, in assay [1], the “phage ELISA signal ratio” value was 12.6.

B16: unnamed (peptide)
chain: WEDWMEDWRQWEEPRK
Turning to B16, in assay [4], the “phage ELISA signal ratio” value stood at 31.4.

B17: unnamed (peptide)
chain: SQWMWIVHEPVKNLPK
With B17, the “phage ELISA signal ratio” value in assay [6] came out at 3.36.

B18: unnamed (peptide)
chain: MEPFTTWDQLPWWMQE
Take B18: the “phage ELISA signal ratio” value in assay [3] came to 12.9.

B19: unnamed (peptide)
chain: MTWWVAPWNESLDLWE
Turning to B19, the “phage ELISA signal ratio” value in assay [6] is 10.5.

B20: unnamed (peptide)
chain: QRPPGNWGEVTQVPIL
Regarding B20, the “phage ELISA signal ratio” value in assay [2] came to 9.77.

B21: unnamed (peptide)
chain: DEWGQWQLHESVFLME
For B21, in assay [4], the “phage ELISA signal ratio” value is 27.9.

B22: unnamed (peptide)
chain: TPPGYTMLMKEHSARH
B22: the “phage ELISA signal ratio” value in assay [2] came to 20.5.

B23: unnamed (peptide)
chain: IQWNDMDFENLSGWWG
For B23, the “phage ELISA signal ratio” value in assay [4] was 4.03.

B24: unnamed (peptide)
chain: MDWTILDFPYQNWPRS
In the case of B24, in assay [3], the “phage ELISA signal ratio” value came out at 13.9.

B25: unnamed (peptide)
chain: VWQVPEWQTVQLEYMK
Consider B25, for which the “phage ELISA signal ratio” value in assay [6] came out at 17.9.

B26: unnamed (peptide)
chain: QTMTWEARDPSKMLEL
For the molecule B26, the “phage ELISA signal ratio” value in assay [1] was determined as 12.5.

B27: unnamed (peptide)
chain: PDAMPLWHGHHVVPVY
B27: in assay [1], the “phage ELISA signal ratio” value turned out to be 18.9.

B28: unnamed (peptide)
chain: AMTPPGFPHNTQMIRA
On to B28, for which the “phage ELISA signal ratio” value in assay [2] amounted to 16.9.

B29: unnamed (peptide)
chain: EYLQIPVHHVDGIWSV
For B29, in assay [3], the “phage ELISA signal ratio” value amounted to 10.8.

B30: unnamed (peptide)
chain: QPDQIRFGPYISFSAI
As for B30, the “phage ELISA signal ratio” value in assay [7] was 24.3.
